Entries with a potency or affinity are not part of this list. Calls of active or inactive are those of the source.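 The calls were made as follows: active = absorbance falls by 30% or more versus neutral controls, with a potency fitted within twice the top valid dose; inconclusive = no clear call, values can overlap the other calls; inactive = change opposite to expected direction, plus the rest.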
Target: Protein disulfide-isomerase (Homo sapiens) (UniProt P07237)
Assay: inhibition of PDI-driven insulin aggregation – biochemical, turbidity, absorbance, cherry-picked samples, dose response (AID 602350)
Details: recombinant PDI insulin aggregation, absorbance 650 nm, 90 min; series mostly up to 19.5 µM

Protein disulfide-isomerase (Homo sapiens), sequence (P07237 whole entry, looked up): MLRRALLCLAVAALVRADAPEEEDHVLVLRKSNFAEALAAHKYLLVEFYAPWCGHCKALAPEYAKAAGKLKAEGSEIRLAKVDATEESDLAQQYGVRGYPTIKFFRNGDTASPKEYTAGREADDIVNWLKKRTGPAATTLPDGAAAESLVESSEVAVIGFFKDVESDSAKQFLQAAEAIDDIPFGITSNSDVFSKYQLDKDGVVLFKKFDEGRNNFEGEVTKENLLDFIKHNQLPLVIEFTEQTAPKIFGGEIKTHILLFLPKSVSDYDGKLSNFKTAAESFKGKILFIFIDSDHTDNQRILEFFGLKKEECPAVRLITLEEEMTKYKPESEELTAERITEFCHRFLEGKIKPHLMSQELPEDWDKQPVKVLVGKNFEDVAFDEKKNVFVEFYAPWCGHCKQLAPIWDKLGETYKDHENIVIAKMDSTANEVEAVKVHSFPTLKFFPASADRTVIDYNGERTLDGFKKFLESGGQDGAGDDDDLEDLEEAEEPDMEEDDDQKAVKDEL

outcome, inactive:
Cc1noc(C)c1S(=O)(=O)Nc1ccc2c(c1)CC(=O)N([C@H](C)CO)C[C@@H](C)[C@@H](CN(C)S(=O)(=O)c1ccc(F)cc1)O2
CN(C)c1ccc(NC(=O)CN2C(=O)CC(c3ccccc3)=Nc3ccccc32)cc1
O=C(N/N=C/c1cccc([N+](=O)[O-])c1)c1cnccn1
CCOC(=O)c1c(CN(C)C)n(-c2ccc(C)cc2)c2cc(Br)c(O)cc12
CC(C)Cn1c(N)c(C(=O)COC(=O)c2ccc(O)cc2)c(=O)n(C)c1=O
CC(=O)c1ccc(OCc2cc(C(=O)N3CCCCC3c3cccnc3)no2)cc1 (stereo unspecified)
CC1CC(C)CN(C(=O)COC(=O)c2ccc[nH]c2=O)C1 (stereo unspecified)
O=C(c1ccc(S(=O)(=O)N2CCCCC2)cc1)N1CCN(Cc2ccc3c(c2)OCO3)CC1
NC(Cc1ccc(C(F)(F)F)cc1)c1csc(Nc2ccc(C(=O)NCCCO)cn2)n1 (stereo unspecified)
C=CCn1c(C(CCCC)CC(O)COCC(C)C)n[nH]c1=S (stereo unspecified)
CC1(C(=O)Nc2cccc3c2CCCC3)CCN1C(=O)c1cccc(F)c1 (stereo unspecified)
Cc1ccc(N2CC(C(=O)Nc3nc4ccc(S(C)(=O)=O)cc4s3)CC2=O)cc1 (stereo unspecified)
O=C(Nc1ccc(Br)cc1F)c1cccnc1
CN(C)CCCN(C(=O)c1ccc(S(=O)(=O)N2CCc3ccccc32)cc1)c1nc2c(Cl)cccc2s1
O=C(NC1CCCCC1)C1CCN(S(=O)(=O)c2cccs2)CC1
COc1ccc(CN(C)C[C@@H]2Oc3c(NS(C)(=O)=O)cccc3C(=O)N([C@H](C)CO)C[C@H]2C)cc1

Source: PubChem BioAssay AID602350 (Broad Institute, 2012)
